PubChem BioAssay (NCI)
Values joined by “and” are separate entries in the source; they are usually repeats but may differ in a detail not shown here. Identical values can stand only once. About 83,000 compounds went through this panel and 20% of them were active in at least one assay; those are over-represented in the sample as a whole.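 The test compound was applied at a single concentration to cells in 96-well plates for 48 hours, and percent growth was recorded.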 Values without a mark were called inactive. Active and inactive are the calls of the source. The calls were made as follows: active = growth percent below 10; inactive = the rest.

What follows are compounds tested on MDA-MB-468 breast (assay: NCI-60 one-dose screen, 48 h (100 = growth as untreated, 0 = no growth, -100 = all killed)). Conditions: 10 µM unless noted.

| Compound | growth |
| --- | --- |
| CNC(=O)c1cccc(-c2ccc3c(N4CCOC[C@@H]4C)nc(N4CCOC[C@@H]4C)nc3n2)c1 | -30.7% (active) and -22.8% (active) |
| COc1ccccc1/C=C/C=N/NC1=NC2C(S1)N(C)C(=O)N2C (stereo not given) | -5.34% (active) |
| O=[N+]([O-])c1cnc(Sc2ccncn2)c([N+](=O)[O-])c1 | -44.4% (active) |
| Cc1ccc(-c2onc3c(=O)[nH]nc(-c4ccccc4)c23)cc1 | 29.5% |
| CCCCCCNC(=O)Oc1ccc(/C(=C(\C)c2ccc(Cl)cc2)c2ccc(OCCCN(C)C)cc2)cc1 | 92% |
| NC(=S)NN=C1CCCC1 | 14.1% |
| c1csc(-c2[nH]nc3c2CCc2ccccc2-3)c1 | -18.7% (active) |
| CC(O)c1cnc(/C=C2\SC(=S)N(Cc3ccccc3)C2=O)s1 (stereo not given) | 13.8% |
| CC1=C(Cl)C(=O)c2cc(C)ccc2C1=O | 95.2% |
| Cn1cc(-c2nc(N)nnc2-c2c[nH]c3ccc(Br)cc23)c2cc(F)ccc21 | 75.5% |
| COc1ccc2c(c1)/C(=C/c1cc(OC)c(OC)c(OC)c1)C(=O)N2C | 25.9% |
| Nc1c(C(=O)Nc2cccc(F)c2)sc2nc3c(cc12)C(=O)CCC3 | 33.2% |
| CCN(CC)c1ccc2nc3ccc(N=Nc4ccc(N(C)C)cc4)cc3[n+](-c3ccccc3)c2c1 | -65.6% (active) |
| O=C1/C(=C2\SC(=S)N(C3CC3)C2=O)SC(=S)N1C1CC1 | 88.7% |
| CO[C@H]1C[C@@H]2CC[C@@H](C)[C@@](O)(O2)C(=O)C(=O)N2CCCC[C@H]2C(=O)O[C@H]([C@H](C)C[C@@H]2CC[C@@H](OC(=O)C(C)(CO)CO)[C@H](OC)C2)CC(=O)[C@H](C)/C=C(\C)[C@@H](O)[C@@H](OC)C(=O)[C@H](C)C[C@H](C)\C=C/C=C/C=C/1C | 0.224% (active) |
